From PubChem BioAssay (EPA / NIEHS)
Where “and” joins values, the source holds several entries; their conditions need not be identical. Equal values may be shown once. Calls of active or inactive are those of the source. How the source made its calls: active means hit-call score of the fitted dose curve at least 0.9, where 1 is the maximum; inactive means score below 0.9.

Assay: BSK_4H_SRB: Viability Assessment in the BioMAP Diversity Plus: 4H Assay (AID 2283027);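 further: cells exposed to compound for 24 h before staining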;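 on AC50: curves fitted both ways versus DMSO so AC50 may be loss or gain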
Settings: primary human endothelial cells (HUVEC)
Description: BSK_4H is a cell-based, multiplexed-readout assay that uses umbilical vein endothelium, a human vascular primary cell, with measurements taken at 24 hours after chemical dosing in a 96-well plate.BSK_4H_SRB is an assay component measured in the BSK_4H assay. It measures […] related to cell death using Sulforhodamine staining technology.Data from the assay component BSK_4H_SRB was analyzed into 1 assay endpoint. This assay endpoint, BSK_4H_SRB, was analyzed with bidirectional fitting relative to DMSO as the negative control and baseline of activity. Using a type of viability reporter, gain or loss-of-signal activity can be used to understand changes in the signaling. Furthermore, this assay endpoint can be referred to as a primary readout, because this assay has produced multiple assay endpoints where this one serves a signaling function. To generalize the intended target to other relatable targets, this assay endpoint is annotated to the cell morphology intended target family, where the subfamily is cell conformation.
The levels of cell surface (or secreted, indicated by the prefix "s") biomarker endpoints were measured by ELISA. Overt cytotoxicity to cells in confluent adherent cultures (all systems other than the BT system) was assessed by measuring total protein levels using sulforhodamine B (SRB) staining in parallel cultures at the time of biomarker measurements, indicated as SRB endpoints. For proliferation assays for adherent cell types, individual cell types are cultured at sub-confluence and relative cell numbers quantified by SRB staining at time points optimized for each system (48 h: 3C and CASM3C systems; 72 h: BT and HDF3CGF systems; 96 h: SAg system). SRB was performed by staining cells with 0.1% SRB after fixation with 10% TCA and reading wells at 560 nm.Viability and proliferation of PBMC (T cells) was quantified by Alamar Blue reduction for the SAg and BT systems. For PBMC viability (referred to as PBMC Cytotoxicity within the assay endpoint names), cells were plated (75,000/well in a 96-well plate) and then chemical samples added for 1 h before addition of activators, SEB and TSST-1 (20 ng/mL final concentration each). Cells were incubated for 90 h. Then, Alamar Blue (20 uL/well) (Invitrogen, Cat DAL1100) was added for 6 h, and the plates were read with a fluorescence microplate reader at 546/580 nm (excitation/emission). For PBMC proliferation, cells were plated and activated as above but incubated for only 16 h prior to addition of Alamar Blue. Plates were read after 6 h.
With `C[N+](C)(C)CCCNS(=O)(=O)C(F)(F)C(F)(F)C(F)(F)C(F)(F)C(F)(F)C(F)(F)C(F)(F)C(F)(F)F` the outcome was “inactive”. In the case of `C=CC(=O)OCC(C)OCC(C)OCC(C)OC(=O)C=C` (stereo not given), the AC50 is reported as 12.1 µM (active). In the case of `Nc1nc(N)nc(-c2ccccc2)n1`, the outcome is reported as “inactive”. With `CCNc1nc(NC(C)(C)C)nc(OC)n1` the outcome was “inactive”. For `CC(C)c1cccc(C(C)C)c1N`, the AC50 was 33.5 µM (active). With `COc1ccc(C(=O)/C(Br)=C\C(=O)O)cc1` the AC50 was 20 µM (active) and 17.1 µM (active). In the case of `c1ccc(Nc2cccc3ccccc23)cc1`, the AC50 is reported as 33.3 µM (active) and 35.6 µM (active). In the case of `CCOC(=O)C1=NOC(c2ccccc2)(c2ccccc2)C1`, the outcome is reported as “inactive”. In the case of `C=CC(=O)NC(C)(C)C`, the outcome is reported as “inactive”. In the case of `CC(C)[N+](C)(CCOC(=O)C1c2ccccc2Oc2ccccc21)C(C)C`, the outcome is reported as “inactive”. For `CCc1cccc(C)c1N(C(=O)CS(=O)(=O)O)C(C)COC` (stereo not given), the outcome was “inactive”. For `O=C1CCCCCCCCCCCN1`, the outcome was “inactive”. With `CCCC(C)C(=O)OCC` (stereo not given) the outcome was “inactive”. For `CCCCCCC=O`, the outcome was “inactive”. In the case of `Fc1ccc(Br)cc1`, the outcome is reported as “inactive”. In the case of `COc1ccc(C(=O)c2ccccc2)c(O)c1`, the outcome is reported as “inactive”. In the case of `C=C(C)C(=O)OCCCCCCCCCCCC`, the outcome is reported as “inactive”. For `c1ccc2sc(SSN3CCOCC3)nc2c1`, the AC50 was 5.2 µM (active). With `O=C(O)C(F)(F)C(F)(F)C(F)(F)C(F)(F)C(=O)O` the outcome was “inactive”. With `C=CC(=O)NCOCCCC` the outcome was “inactive”. For `C=CC(=O)OCCCCCCOC(=O)C=C`, the AC50 was 20 µM (active). In the case of `Oc1ccccc1Cc1ccccc1O`, the outcome is reported as “inactive”. In the case of `CCCCCCCCC(CO)CCCCCC` (stereo not given), the outcome is reported as “inactive”. In the case of `Nc1ccc(C(=O)O)cc1`, the outcome is reported as “inactive”. In the case of `CC(Cl)COP(=O)(OCC(C)Cl)OCC(C)Cl` (stereo not given), the outcome is reported as “inactive”. With `CC(C)C(=O)OCCc1ccccc1` the outcome was “inactive”. With `Cc1ccc([N+](=O)[O-])cc1N` the outcome was “inactive”. For `c1ccc2c(c1)[nH]c1ccccc12`, the outcome was “inactive”. For `CCCCCCCCCCCC(C)=O`, the AC50 was 33.9 µM (active). In the case of `Oc1c(Cl)cc(Cl)c(Cl)c1Cl`, the AC50 is reported as 24.5 µM (active). In the case of `C1CNCCN1`, the outcome is reported as “inactive”. For `CC=C(C)C=CC=C(C)C`, the outcome was “inactive”. With `O=C1CCCCCCCCCCC1` the outcome was “inactive”. For `CCCCC1C(=O)N(c2ccccc2)N(c2ccccc2)C1=O`, the outcome was “inactive”. In the case of `CCCCCC1=CCCC1=O`, the outcome is reported as “inactive”. In the case of `CC1=CC=C(C(C)C)CC1`, the outcome is reported as “inactive”. With `C=CCCCCCCCCC=O` the outcome was “inactive”. For `CC/C=C\CCOC(=O)c1ccccc1O`, the AC50 was 14.2 µM (active). In the case of `CCC1(C)C(=O)N(Cl)C(=O)N1Cl` (stereo not given), the outcome is reported as “inactive”. In the case of `CCN1CN(CC)CN(CC)C1`, the outcome is reported as “inactive”.
